Results from PubChem BioAssay (NCATS).
Records with an inconclusive call do not appear. The source made the active and inactive calls. Unless noted, the call rests on the fitted dose curve; in most records, active means well fitted curve in the direction sought with a large enough effect; inconclusive means small, poorly fitted or top-dose-only effect, or another doubt; inactive means no such curve, though single readings can be large; an effect the other way counts as inactive or inconclusive.

Key:
[1] = biological target: Thioredoxin reductase 1, cytoplasmic (Rattus norvegicus) (UniProt O89049); experiment: qHTS Assay for Substrates of Mammalian Selenoprotein Thioredoxin Reductase 1 (TrxR1) (AID 488772);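 further: series mostly up to about 57 µM; 0% is about no effect; a drop in NADPH fluorescence below the no-compound background marks a TrxR1 substrate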
Method in brief: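 In this dual-purpose format, potential substrates are identified from the first fluorescence read after selenite addition, not from the 8-minute delta. Rat enzyme is preincubated with NADPH and then with compound at ~22 deg C.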

[2] = biological target: Thioredoxin reductase 1, cytoplasmic (Rattus norvegicus) (UniProt O89049); experiment: qHTS Assay for Inhibitors of Mammalian Selenoprotein Thioredoxin Reductase 1 (TrxR1) (AID 488773); details: Potency: inhibition;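 further: drop in NADPH fluorescence over an 8 min run after selenite addition; series mostly up to about 57 µM; on the % scale 0 is the no-effect control and ±100 the full control effect; nearly all actives have a fitted effect of over 40% in size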
Method in brief: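 Inhibition is scored from the loss of NADPH fluorescence between first and last reads of an 8-min kinetic run. Selenite (400 uM) was the substrate, added after 15 min compound preincubation at room temperature.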

[3] = biological target: Flap endonuclease 1 (Homo sapiens) (UniProt P39748); experiment: qHTS Validation Assay for the Inhibitors of Human Flap endonuclease 1 (FEN1) (AID 488816); further: on the % scale 0 is the no-effect control and ±100 the full control effect
Flap endonuclease 1 (Homo sapiens), sequence (P39748 whole entry, looked up): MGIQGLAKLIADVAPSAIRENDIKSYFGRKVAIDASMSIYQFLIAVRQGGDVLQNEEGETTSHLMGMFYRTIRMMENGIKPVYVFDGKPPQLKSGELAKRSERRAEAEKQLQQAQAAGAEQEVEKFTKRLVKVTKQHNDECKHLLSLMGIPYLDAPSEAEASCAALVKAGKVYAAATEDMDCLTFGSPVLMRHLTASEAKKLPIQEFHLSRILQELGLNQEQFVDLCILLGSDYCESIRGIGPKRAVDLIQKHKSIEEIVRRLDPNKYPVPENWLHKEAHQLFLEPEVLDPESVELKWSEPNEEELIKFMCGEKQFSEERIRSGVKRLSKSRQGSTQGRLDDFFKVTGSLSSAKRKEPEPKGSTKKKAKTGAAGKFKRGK
Method in brief: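 Enzyme reagent 10 nM; cpds pinned; 15 min RT preinc.; substrate 50 nM final; reads t=0 and 15 min; no-enzyme buffer wells as neg. control; normalized data, 4-parameter Hill fit.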

[4] = biological target: M-phase phosphoprotein 8 (Homo sapiens) (UniProt Q99549); experiment: qHTS Validation Assay for Inhibitors for MPP8 Chromodomain Interactions with Methylated Histone Tails (AID 488949);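 further: AlphaScreen signal from MPP8 chromodomain bound to biotinylated H3K9me3 peptide; top concentration of the series differs between compounds; on the % scale 0 is the no-effect control and ±100 the full control effect; nearly all actives have a fitted effect of over 55% in size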
Method in brief: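 MPP8 (50 nM) was preincubated with biotinylated H3(1-18)K9me3 peptide (50 nM) in PBS pH 7.4, 0.01% Tween-20 for 30 min at room temperature, then with compounds for 30 min; binding was detected by AlphaScreen.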

[5] = biological target: Methanococcus maripaludis chaperonin (MmCpn) (UniProt Q6LX38); experiment: High-Throughput Screening for Modulators of Cytosolic Chaperonin Activity: MmCpn Primary Screen (AID 488978);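 further: 50 nM MmCpn enzyme hydrolysing 30 µM ATP at 37 °C; 0% is about no effect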
Methanococcus maripaludis chaperonin (MmCpn), sequence (Q6LX38 1-543): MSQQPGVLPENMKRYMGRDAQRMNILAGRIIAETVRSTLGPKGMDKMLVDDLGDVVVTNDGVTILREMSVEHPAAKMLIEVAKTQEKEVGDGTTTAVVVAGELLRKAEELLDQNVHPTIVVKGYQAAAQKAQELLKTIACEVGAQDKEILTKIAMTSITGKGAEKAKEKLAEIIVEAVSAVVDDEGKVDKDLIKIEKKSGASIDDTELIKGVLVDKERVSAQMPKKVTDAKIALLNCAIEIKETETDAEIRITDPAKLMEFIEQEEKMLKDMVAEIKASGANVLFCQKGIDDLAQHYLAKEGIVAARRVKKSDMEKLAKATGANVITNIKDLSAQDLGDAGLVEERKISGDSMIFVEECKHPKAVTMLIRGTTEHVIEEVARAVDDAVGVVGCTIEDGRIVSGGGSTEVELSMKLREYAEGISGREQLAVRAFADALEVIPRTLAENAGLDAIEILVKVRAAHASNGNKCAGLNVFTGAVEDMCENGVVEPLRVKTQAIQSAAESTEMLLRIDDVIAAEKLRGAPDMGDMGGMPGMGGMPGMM
Method in brief: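 MmCpn (50 nM final) was preincubated with compound 5 min at RT, then 30 uM ATP (final) was added and the reaction ran 10 min at 37C. ADP produced was detected by Transcreener HTRF (ex 320 nm; em 590/665 nm).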

[6] = biological target: Transient receptor potential cation channel subfamily V member 1 (Homo sapiens) (UniProt Q8NER1); experiment: HTS Assay for Compounds that Act as Enhancers of the Vanilloid Receptor 1 (AID 488979); further: 0% is about no effect
Method in brief: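 TRPV1 cells loaded with Fluo-8 calcium dye; compound added and Ca2+ signal (ex 480/em 520 nm) followed 3 min, then capsaicin at EC20 added and read 2 more min to detect enhancement.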

[7] = biological target: Thyrotropin receptor (Homo sapiens) (UniProt P16473); experiment: qHTS Assay for Antagonists of the Thyroid Stimulating Hormone Receptor (AID 488980); further: series mostly up to about 58 µM; 0% is about no effect
Thyrotropin receptor (Homo sapiens), sequence (P16473 whole entry, looked up): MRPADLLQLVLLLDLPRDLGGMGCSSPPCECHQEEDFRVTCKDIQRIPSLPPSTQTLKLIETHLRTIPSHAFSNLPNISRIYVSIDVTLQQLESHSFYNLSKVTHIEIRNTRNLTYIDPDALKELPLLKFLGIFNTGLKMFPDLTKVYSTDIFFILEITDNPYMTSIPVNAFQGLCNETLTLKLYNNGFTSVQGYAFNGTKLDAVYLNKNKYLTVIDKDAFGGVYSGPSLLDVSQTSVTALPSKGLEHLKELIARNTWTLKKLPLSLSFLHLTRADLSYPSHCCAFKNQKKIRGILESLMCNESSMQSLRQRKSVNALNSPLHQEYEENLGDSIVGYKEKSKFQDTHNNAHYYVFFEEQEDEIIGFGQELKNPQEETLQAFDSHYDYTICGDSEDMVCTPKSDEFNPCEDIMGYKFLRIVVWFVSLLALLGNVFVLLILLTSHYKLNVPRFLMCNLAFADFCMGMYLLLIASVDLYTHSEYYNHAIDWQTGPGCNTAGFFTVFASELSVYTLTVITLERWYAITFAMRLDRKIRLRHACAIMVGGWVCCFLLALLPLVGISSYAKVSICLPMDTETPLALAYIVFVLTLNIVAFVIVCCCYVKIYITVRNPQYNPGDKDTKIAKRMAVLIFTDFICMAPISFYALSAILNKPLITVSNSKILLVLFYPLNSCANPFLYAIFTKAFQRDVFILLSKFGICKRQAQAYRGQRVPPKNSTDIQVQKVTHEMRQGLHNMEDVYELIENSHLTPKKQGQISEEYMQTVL
Method in brief: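 HEK293 cells transfected with human TSHR, suspended in HEPES-buffered HBSS with 70 uM RO 20-1724, were treated with compounds plus TSH at EC80 (4 nM final). cAMP was measured by competitive HTRF (cryptate anti-cAMP antibody, cAMP-d2 acceptor).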

[8] = biological target: D(1A) dopamine receptor (Homo sapiens) (UniProt P21728); experiment: HTS Assay for Allosteric Agonists of the Human D1 Dopamine Receptor: Primary Screen for Agonists (AID 488981); further: 0% is about no effect
D(1A) dopamine receptor (Homo sapiens), sequence (P21728 whole entry, looked up): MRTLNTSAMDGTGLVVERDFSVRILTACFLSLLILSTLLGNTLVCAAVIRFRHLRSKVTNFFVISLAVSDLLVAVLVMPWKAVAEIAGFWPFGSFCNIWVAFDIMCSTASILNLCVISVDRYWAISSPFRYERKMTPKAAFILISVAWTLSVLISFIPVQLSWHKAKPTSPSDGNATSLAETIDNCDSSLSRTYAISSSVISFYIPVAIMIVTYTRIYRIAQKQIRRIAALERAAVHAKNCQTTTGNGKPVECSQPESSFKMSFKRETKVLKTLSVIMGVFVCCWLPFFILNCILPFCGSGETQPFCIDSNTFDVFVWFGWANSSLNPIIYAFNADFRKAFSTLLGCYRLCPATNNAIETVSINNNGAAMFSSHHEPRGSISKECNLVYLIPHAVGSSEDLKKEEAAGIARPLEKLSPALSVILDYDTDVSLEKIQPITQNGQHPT
Method in brief: (§1)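 Tetracycline-induced HEK293 Trex D1 cells with forced coupling to calcium, loaded with no-wash calcium dye; kinetic fluorescence read 180 s after compound addition for agonism, then a further 180 s after an EC20 dopamine challenge for potentiation.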

[9] = biological target: D(1A) dopamine receptor (Homo sapiens) (UniProt P21728); experiment: HTS Assay for Allosteric Agonists of the Human D1 Dopamine Receptor: Primary Screen for Potentiators (AID 488982); further: 0% is about no effect
Method in brief: as §1

[10] = biological target: D(1A) dopamine receptor (Homo sapiens) (UniProt P21728); experiment: HTS Assay for Allosteric Agonists of the Human D1 Dopamine Receptor: Primary Screen for Antagonists (AID 488983);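 further: calcium flux response to an EC80 dopamine challenge measured with no-wash dye; nearly all actives have a fitted effect of over 65% in size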; further: potency means the concentration at half of the fitted maximal effect
Method in brief: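 Kinetic fluorescence at 1 cycle/sec tracked intracellular calcium in force-coupled, tetracycline-inducible HEK293 T-REx D1 cells. Loss of response to an EC80 dopamine dose, given 180 s after compound, marked antagonists.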

[11] = Validation screen for small molecules that induce genotoxicity in human embryonic kidney (HEK293T) cells expressing luciferase-tagged ELG1 (AID 493106); further: 0% is about no effect
Method in brief: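 Cells were dispensed at 2,000 per well, then 23 nL compound or DMSO was pinned in. After 16 hr at 37 °C and 5% CO2, ONE-Glo reagent was added. Luciferase activity was measured following 30 min at room temperature.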

[12] = biological target: Thyrotropin-releasing hormone receptor (Homo sapiens) (UniProt P34981); experiment: qHTS for Small Molecule Agonists and Allosteric Enhancers of Human TRH Receptor: Validation Screen for Agonists (AID 493127;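 active means calcium activation more than 3 SD above the typical response in the agonist read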;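 further: intracellular calcium rise by fluo-8 fluorescence before TRH EC20 addition; 0% is about no effect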); details: TRH receptor agonist cell assay; at 2 µM; stronger effect = higher value
Thyrotropin-releasing hormone receptor (Homo sapiens), sequence (P34981 whole entry, looked up): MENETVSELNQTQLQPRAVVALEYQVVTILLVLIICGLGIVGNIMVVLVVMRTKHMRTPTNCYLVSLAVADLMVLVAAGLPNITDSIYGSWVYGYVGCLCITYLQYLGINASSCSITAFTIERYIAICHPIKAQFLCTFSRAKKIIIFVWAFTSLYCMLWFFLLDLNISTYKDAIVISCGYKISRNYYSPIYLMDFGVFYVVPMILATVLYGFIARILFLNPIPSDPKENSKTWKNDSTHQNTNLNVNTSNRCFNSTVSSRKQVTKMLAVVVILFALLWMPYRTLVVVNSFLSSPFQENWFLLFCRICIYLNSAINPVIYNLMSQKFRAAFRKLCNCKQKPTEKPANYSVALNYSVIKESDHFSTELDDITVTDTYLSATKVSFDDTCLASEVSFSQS
Method in brief: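 Compounds are added by online pintool to dye-loaded TRHR cells while fluorescence is recorded every second. A rise in calcium signal during the agonist read marks activation; a later 10 nM TRH addition (EC20) serves the separate enhancer mode.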

[13] = Nrf2 qHTS screen for inhibitors: Validation (AID 493153; active means well fitted inhibition curve with a large enough effect in the main read-out, with a control signal flat, not every such curve was filed as active); details: Potency: luciferase luminescence; viability change: measured here: cytotoxicity max response
Method in brief: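 A549 ARE_Fluc, 5% FBS OPTI-MEM; cpd titration, 18-24 h, 37°C/5% CO2. Read 1: CellTiter-Fluor (Ex 405/Em 525), cytotox. Read 2: luciferase lum, Nrf2 activity.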

[14] = qHTS for Inhibitors of Cell Surface uPA Generation: Validation Assay (AID 493164);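 further: RAW 264.7 macrophage cells exposed to compound for 18 h; 0% is about no effect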
Method in brief: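 ATP-Lite luminescence read-out: ATP remains high when uPA activity-dependent LF translocation into the cytoplasm is blocked. RAW 264.7 cells, 18 h compound exposure at 37 C; 7-point titration, 2.45 nM to 38.3 uM final.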

[15] = Validation screen for small molecules that induce DNA re-replication in SW480 colon adenocarcinoma cells (AID 504364); further: 0% is about no effect
Method in brief: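 Image-based qHTS: compounds were incubated with SW480 cells for 48 hr, nuclei stained with Hoechst, and per-nucleus fluorescence intensity scanned to flag cells with excess DNA content.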

[16] = biological target: Chromobox protein homolog 1 (Homo sapiens) (UniProt P83916); experiment: qHTS Validation Assay for Inhibitors of HP1-beta Chromodomain Interactions with Methylated Histone Tails (AID 488953);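 further: loss of AlphaScreen luminescence from HP1-beta binding biotinylated H3K9me3 peptide; series mostly up to about 110 µM; on the % scale 0 is the no-effect control and ±100 the full control effect; nearly all actives have a fitted effect of over 50% in size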
Chromobox protein homolog 1 (Homo sapiens), sequence (P83916 whole entry, looked up): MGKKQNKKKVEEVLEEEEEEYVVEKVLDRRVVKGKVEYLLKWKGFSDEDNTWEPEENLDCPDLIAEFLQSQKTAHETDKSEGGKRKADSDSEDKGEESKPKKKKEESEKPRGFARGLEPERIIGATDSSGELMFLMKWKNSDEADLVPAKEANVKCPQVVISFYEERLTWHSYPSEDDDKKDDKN
Method in brief: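 Disruption of preformed HP1-beta:H3K9me3 peptide complexes (both 50 nM, PBS pH 7.4 with 0.01% Tween-20) is measured by AlphaScreen after 30 min compound exposure at room temperature, using streptavidin donor and nickel chelate acceptor beads at 10 ug/mL final.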

[17] = biological target: ATPase family AAA domain-containing protein 5 (Homo sapiens) (UniProt Q96QE3); experiment: Validation screen for small molecules that inhibit ELG1-dependent DNA repair in human embryonic kidney (HEK293T) cells expressing luciferase-tagged ELG1 (AID 493107);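 further: cells co-treated with the DNA-damaging agent 5-fluorouridine alongside compound; series mostly up to about 46 µM; on the % scale 0 is the no-effect control and ±100 the full control effect; inhibitors lower the ELG1-luciferase luminescence signal; nearly all actives have a fitted effect of over 70% in size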
ATPase family AAA domain-containing protein 5 (Homo sapiens), sequence (Q96QE3 whole entry, looked up, the tested form may be a part): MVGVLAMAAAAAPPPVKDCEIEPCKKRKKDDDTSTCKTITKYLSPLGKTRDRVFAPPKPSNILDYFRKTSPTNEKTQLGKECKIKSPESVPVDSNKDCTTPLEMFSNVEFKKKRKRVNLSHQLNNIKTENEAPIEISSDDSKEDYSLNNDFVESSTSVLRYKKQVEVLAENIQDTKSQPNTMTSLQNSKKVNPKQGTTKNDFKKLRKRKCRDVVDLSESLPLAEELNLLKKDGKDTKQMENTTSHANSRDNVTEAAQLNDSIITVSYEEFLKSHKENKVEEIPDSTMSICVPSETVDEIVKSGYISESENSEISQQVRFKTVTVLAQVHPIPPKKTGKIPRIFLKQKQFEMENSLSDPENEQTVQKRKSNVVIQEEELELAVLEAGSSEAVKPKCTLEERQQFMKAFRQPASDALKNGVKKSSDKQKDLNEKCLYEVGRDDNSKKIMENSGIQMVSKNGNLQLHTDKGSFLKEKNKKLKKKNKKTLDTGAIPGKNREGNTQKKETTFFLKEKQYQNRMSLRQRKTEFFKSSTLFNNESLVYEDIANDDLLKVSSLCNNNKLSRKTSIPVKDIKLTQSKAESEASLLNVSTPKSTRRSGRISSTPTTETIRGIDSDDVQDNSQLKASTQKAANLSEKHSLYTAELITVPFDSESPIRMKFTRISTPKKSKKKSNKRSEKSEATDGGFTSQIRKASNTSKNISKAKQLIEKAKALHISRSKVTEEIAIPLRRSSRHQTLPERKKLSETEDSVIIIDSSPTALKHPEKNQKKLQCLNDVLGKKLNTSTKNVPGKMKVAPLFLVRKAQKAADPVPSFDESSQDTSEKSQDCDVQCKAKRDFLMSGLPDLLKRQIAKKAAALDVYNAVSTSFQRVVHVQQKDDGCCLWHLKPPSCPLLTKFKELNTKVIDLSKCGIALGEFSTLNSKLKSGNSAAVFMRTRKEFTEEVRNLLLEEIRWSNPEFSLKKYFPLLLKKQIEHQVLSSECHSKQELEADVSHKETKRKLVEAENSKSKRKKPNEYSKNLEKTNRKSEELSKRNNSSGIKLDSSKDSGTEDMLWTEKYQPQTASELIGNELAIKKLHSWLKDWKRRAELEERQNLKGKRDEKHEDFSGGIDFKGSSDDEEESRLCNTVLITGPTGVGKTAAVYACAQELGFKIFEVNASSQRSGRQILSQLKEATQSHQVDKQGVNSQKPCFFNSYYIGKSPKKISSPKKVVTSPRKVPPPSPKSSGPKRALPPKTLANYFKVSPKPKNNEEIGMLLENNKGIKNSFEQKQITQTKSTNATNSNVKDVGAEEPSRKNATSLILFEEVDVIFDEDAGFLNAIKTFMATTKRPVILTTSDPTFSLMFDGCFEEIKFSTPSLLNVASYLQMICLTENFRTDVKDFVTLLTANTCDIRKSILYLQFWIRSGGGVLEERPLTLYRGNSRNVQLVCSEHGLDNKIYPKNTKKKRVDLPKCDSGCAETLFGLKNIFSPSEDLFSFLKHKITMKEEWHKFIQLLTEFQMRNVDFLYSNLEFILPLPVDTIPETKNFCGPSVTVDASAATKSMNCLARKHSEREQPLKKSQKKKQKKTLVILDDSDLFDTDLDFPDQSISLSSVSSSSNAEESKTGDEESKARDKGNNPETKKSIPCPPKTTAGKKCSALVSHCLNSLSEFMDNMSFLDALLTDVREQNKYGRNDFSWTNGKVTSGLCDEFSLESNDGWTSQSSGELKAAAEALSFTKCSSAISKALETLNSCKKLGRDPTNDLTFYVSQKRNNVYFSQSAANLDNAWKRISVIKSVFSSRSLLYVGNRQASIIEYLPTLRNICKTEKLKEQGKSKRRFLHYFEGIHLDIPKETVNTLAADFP
Method in brief: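 Cells are dispensed in 1536-well format, then 5-fluorouridine and compound are pinned in. After a 16 hr incubation at 37 °C and 5% CO2, ONE-Glo is added and luciferase measured on a CCD imager.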

[18] = biological target: Galactokinase (Homo sapiens) (UniProt P51570); experiment: qHTS Validation Assay for Inhibitors of Human Galactokinase (GALK) (AID 493189); further: 0% is about no effect
Galactokinase (Homo sapiens), sequence (P51570 whole entry, looked up): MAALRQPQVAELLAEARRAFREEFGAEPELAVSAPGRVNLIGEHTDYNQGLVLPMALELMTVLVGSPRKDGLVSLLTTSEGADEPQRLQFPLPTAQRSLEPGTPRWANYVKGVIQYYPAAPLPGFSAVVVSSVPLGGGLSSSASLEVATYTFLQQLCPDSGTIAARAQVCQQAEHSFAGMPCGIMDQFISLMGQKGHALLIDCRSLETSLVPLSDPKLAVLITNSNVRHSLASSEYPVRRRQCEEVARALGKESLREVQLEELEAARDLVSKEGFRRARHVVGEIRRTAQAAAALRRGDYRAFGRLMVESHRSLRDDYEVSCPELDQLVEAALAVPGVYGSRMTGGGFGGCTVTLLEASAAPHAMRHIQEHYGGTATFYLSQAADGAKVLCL
Method in brief: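 GALK (5 nM) with 35 uM ATP and 100 uM galactose in HEPES pH8.0, MgCl2, NaCl, DTT, BSA; 1 h at room temperature. Residual ATP read by Kinase-Glo Plus luminescence after 10 min.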

[19] = biological target: ATP-dependent 6-phosphofructokinase (Trypanosoma brucei brucei) (UniProt O15648); experiment: qHTS Assay to Find Inhibitors of T. brucei phosphofructokinase: hit validation (AID 492961);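 further: luminescence reports ADP formed as PFK phosphorylates fructose-6-phosphate with ATP; series mostly up to about 51 µM; on the % scale 0 is the no-effect control and ±100 the full control effect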
Method in brief: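 Inhibition of parasite PFK is measured as reduced ADP formation, quantified via luciferase after ATP depletion. Assay used 0.1 mM ATP, 0.5 mM F6P, 1.25 nM enzyme, 45 min incubation.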

N[C@@H](CCl)C(=O)O
inactive: outcome [1] | Potency [2] | Potency [3] | Potency [4] | outcome [5] | outcome [6] | outcome [7] | Potency [8] | Potency [9] | Potency [10] | Potency [11] | activation [12] 1.31% | Potency [13] | outcome [14] | Potency [15]
4.83%: viability change [13]

NNC(=O)c1ccc(O)cc1
inactive: outcome [1] | Potency [2] | Potency [3] | Potency [4] | Potency [16] | outcome [5] | outcome [6] | outcome [7] | Potency [8] | Potency [10] | Potency [11] | Potency [17] | Potency [13] | outcome [14] | Potency [15]
6.63%: viability change [13]

C[C@H](N)CN1CCc2ccc(Br)cc21
-2.43%: viability change [13]
inactive: outcome [1] | Potency [2] | Potency [3] | Potency [4] | outcome [5] | outcome [7] | Potency [10] | Potency [11] | activation [12] 0.625% | Potency [13] | outcome [14] | outcome [18] | Potency [15]

CCCN(CCC)CCc1ccc(O)c(O)c1
inactive: outcome [1] | Potency [2] | Potency [3] | Potency [16] | outcome [5] | outcome [6] | outcome [7] | Potency [8] | Potency [9] | Potency [11] | Potency [13] | outcome [14] | outcome [18] | Potency [15]
active: Potency [10] 1780 nM
-6.78%: viability change [13]

NNC(N)=O
inactive: outcome [1] | Potency [2] | Potency [3] | Potency [4] | Potency [16] | outcome [5] | outcome [6] | outcome [7] | Potency [8] | Potency [10] | Potency [11] | Potency [17] | activation [12] 0.625% | outcome [14] | outcome [18] | Potency [15]

C=CCN(C1=NCCN1)c1c(Cl)cccc1Cl
inactive: outcome [1] | Potency [2] | Potency [3] | Potency [16] | outcome [5] | Potency [8] | Potency [9] | Potency [10] | Potency [19] | Potency [11] | Potency [17] | Potency [13] | outcome [14]
-5.34%: viability change [13]

NCC(CP(=O)(O)O)c1ccc(Cl)cc1 (configuration not stated)
3.89%: viability change [13]
inactive: outcome [1] | Potency [2] | Potency [3] | Potency [4] | Potency [16] | outcome [5] | outcome [6] | outcome [7] | Potency [8] | Potency [9] | Potency [10] | Potency [11] | Potency [13] | outcome [14] | outcome [18] | Potency [15]

c1ccc2c(N3CCNCC3)cccc2c1
inactive: outcome [1] | Potency [2] | Potency [3] | Potency [4] | Potency [16] | outcome [5] | outcome [6] | outcome [7] | Potency [8] | Potency [9] | Potency [11] | Potency [17] | activation [12] 1.75% | outcome [14] | outcome [18] | Potency [15]

CN1CC[C@@]2(C)c3cc(OC(=O)Nc4ccccc4)ccc3N(C)[C@@H]12
-13.9%: viability change [13]
inactive: outcome [1] | Potency [2] | Potency [3] | Potency [4] | outcome [5] | Potency [8] | Potency [9] | Potency [10] | Potency [11] | Potency [17] | Potency [13] | outcome [14]

CCCN1CC[C@@H]2c3cc(O)ccc3CC[C@@H]21
inactive: outcome [1] | Potency [2] | Potency [3] | Potency [4] | outcome [5] | outcome [6] | outcome [7] | Potency [8] | Potency [9] | Potency [11] | Potency [17] | activation [12] -5.31% | Potency [13] | outcome [14] | outcome [18] | Potency [15]
9.01%: viability change [13]

C[N+]1(C)CCOC(O)(c2ccc(-c3ccc(C4(O)C[N+](C)(C)CCO4)cc3)cc2)C1 (configuration not stated)
-1.71%: viability change [13]
inactive: outcome [1] | Potency [2] | Potency [3] | Potency [4] | Potency [16] | outcome [5] | outcome [6] | outcome [7] | Potency [8] | Potency [10] | Potency [11] | Potency [17] | activation [12] 1.19% | Potency [13] | outcome [14] | outcome [18] | Potency [15]

C[C@@H]1O[C@@H](O[C@H]2C[C@@H](O)[C@]3(CO)[C@@H]4C(CC[C@]3(O)C2)[C@@]2(O)CC[C@H]([C@@H]3COC(=O)C3)[C@@]2(C)C[C@H]4O)[C@H](O)[C@H](O)[C@H]1O (some centres not stated)
inactive: outcome [1] | Potency [2] | Potency [3] | Potency [16] | outcome [5] | Potency [8] | Potency [10] | Potency [11] | outcome [14]

OCc1cnc[nH]1
1.78%: viability change [13]
inactive: outcome [1] | Potency [2] | Potency [3] | Potency [16] | outcome [5] | outcome [6] | outcome [7] | Potency [8] | Potency [10] | Potency [11] | Potency [17] | Potency [13] | outcome [14] | outcome [18] | Potency [15]

CCN1C[C@@]2(COC)C3[C@@H](OC)C4[C@@H]1C3([C@@H]1C[C@]3(O)[C@H](OC(=O)c5ccccc5)[C@@H]1[C@]4(OC(C)=O)[C@@H](O)[C@@H]3OC)[C@H](OC)C[C@H]2O
0.88%: viability change [13]
inactive: outcome [1] | Potency [2] | Potency [3] | Potency [4] | Potency [16] | outcome [5] | Potency [8] | Potency [10] | Potency [11] | Potency [17] | Potency [13] | outcome [14]

C=CCN1C[C@@H](C)N([C@H](c2ccc(C(=O)N(CC)CC)cc2)c2cccc(OC)c2)C[C@@H]1C
4.14%: viability change [13]
inactive: outcome [1] | Potency [2] | Potency [3] | Potency [4] | outcome [5] | outcome [6] | outcome [7] | Potency [8] | Potency [10] | Potency [11] | Potency [17] | activation [12] 2.06% | Potency [13] | outcome [14] | Potency [15]

Oc1ccc2c3c1O[C@H]1c4[nH]c5ccccc5c4C[C@@]4(O)C(C2)N(CC2CC2)CCC314 (some centres not stated)
-8.87%: viability change [13]
inactive: outcome [1] | Potency [2] | Potency [3] | Potency [4] | Potency [16] | outcome [5] | outcome [7] | Potency [8] | Potency [9] | Potency [10] | Potency [11] | Potency [13] | outcome [14] | Potency [15]
